High-throughput results deposited in PubChem BioAssay by National Center for Advancing Translational Sciences (NCATS).
HT1080-NT tox: kills 2HG-producing HT-1080-NT fibrosarcoma cells; HT-1080-NT fibrosarcoma viability, CellTiter-Glo ATP luminescence, 48 h; Potency, µM (titrated, usually from 46.1 µM), hits mostly cytotoxic; 360,000 compounds, 1.6% hits;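 further: NT is the 2HG producing partner of a matched IDH1 knockdown line; nearly all actives have a fitted effect of over 55% in size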
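A 48-hour cytotoxicity screen used HT-1080-NT cells plated 2 hours before compound delivery. ATP-based CellTiter-Glo luminescence measured viability, normalized to DMSO and no-cell controls.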
ELG1 DNA repair: inhibitors of ELG1-dependent DNA repair in HEK293T cells; HEK293T ELG1-luciferase reporter, luminescence, 16 h; DNA damage induced by 5-fluorouridine; 330,000 compounds, 2.3% hits; AID 504467; Potency, µM (series often up to 46.1 µM), most hits filed as inhibitors; further: nearly all actives have a fitted effect of over 55% in size
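DMSO vehicle served as the neutral condition. Each well held 2,000 cells given 5-fluorouridine plus compound; after 16 hr at 37 °C/5% CO2, ONE-Glo was added and luciferase measured 30 min later.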
DT40 TDP1 no CPT: qHTS for Inhibitors of human tyrosyl-DNA phosphodiesterase 1 (TDP1): qHTS in cells in absence of CPT; 420,000 compounds, 15% hits; DT40 Tdp1-/- hTDP1 cells, no CPT, ATP luminescence, 48 h; AID 686978, 2013; Potency, µM (series often up to 46.2 µM), most hits filed as inhibitors; further: nearly all actives have a fitted effect of over 55% in size
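A cellular qHTS used chicken DT40 cells lacking endogenous Tdp1 but carrying stably transfected human TDP1. Compounds were applied without camptothecin, and cell growth kinetics were judged by ATP-dependent luminescence after ≥48 hr.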
HT1080 IDH1KD tx: toxicity to HT-1080 IDH1 knockdown cells (counter line); HT-1080 IDH1 knockdown viability, ATP luminescence, 48 h; Potency, µM (highest dose often 46.1 µM), usual class: cytotoxic; 360,000 compounds, 2% hits; AID 686971
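Viability of IDH1-knockdown HT-1080 fibrosarcoma cells was assessed by CellTiter-Glo after 48 h at 37 °C with titrated compound; concentration-effect curves were classified by fit quality and response size.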
DT40 TDP1 CPT: DT40-hTDP1 cell growth loss with CPT; Potency, µM (titrated, usually from 46.2 µM), actives largely listed as inhibitors; 420,000 compounds, 12% hits; chicken DT40 Tdp1-/-;hTDP1 cells + 20 nM CPT, ATP luminescence, 48 h; further: nearly all actives have a fitted effect of over 55% in size
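Chicken DT40 Tdp1-/- cells stably complemented with human TDP1 were seeded at 400 cells/well in medium containing 20 nM camptothecin, exposed to pin-transferred compounds, and grown at 37 °C for at least 48 hr. Viability was read as ATP luminescence.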
IL1B secr inh: inflammasome signaling inhibition, IL-1 beta readout; THP-1 LPS/ATP IL-1B secretion, AlphaLISA, 16 h; active compounds read low; activity change, % at 57.5 µM; 360,000 compounds, 4.7% hits; AID 743279; in the data active means activity change below about -50%; inconclusive means mostly about -30% to -49%
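THP-1 cells pretreated 1 hr with compounds (up to 57.5 uM final), then stimulated with LPS (250 ng/mL final) plus ATP (1.25 mM final); secreted IL-1B measured by AlphaLISA after 16 hr, decreased signal indicating inhibition.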
Hits are given with their value; [ ] = dose if it differs, or a comment. Rows were chosen to be rich in hits. Some 19% of all compounds tested hit in one or more screens of this group. Unless noted, the call rests on the fitted dose curve; in most records, active means well fitted curve in the direction sought with a large enough effect; inconclusive means small, poorly fitted or top-dose-only effect, or another doubt; inactive means no such curve, though single readings can be large; an effect the other way counts as inactive or inconclusive.

`Cc1cc(C)c(C)c(S(=O)(=O)N2CCC(C(=O)NCC(c3ccccc3)N(C)C)CC2)c1C` (stereo unspecified) gave HT1080-NT tox inconclusive, ELG1 DNA repair inactive, DT40 TDP1 no CPT inconclusive, HT1080 IDH1KD tx 18µM, DT40 TDP1 CPT inactive and IL1B secr inh inconclusive.
For CC(C)n1c(N2CCN(C(=O)Nc3ccc(Cl)cc3)CC2)nc2ccccc21 the results were HT1080-NT tox inactive, ELG1 DNA repair inactive, DT40 TDP1 no CPT inactive, HT1080 IDH1KD tx inactive, DT40 TDP1 CPT inactive and IL1B secr inh inactive.
O=C1NC[C@@H](c2ccccc2)OC(=O)[C@H](Cc2ccc(F)cc2)C/C=C\C[C@@H]1CC(=O)N(CCO)Cc1ccccc1 was read as HT1080-NT tox inactive, ELG1 DNA repair inactive, DT40 TDP1 no CPT 23.1µM, HT1080 IDH1KD tx inconclusive, DT40 TDP1 CPT inconclusive and IL1B secr inh inconclusive.
For CCOc1ccc(S(=O)(=O)NCc2csc(C)n2)cc1 the results were HT1080-NT tox inactive, ELG1 DNA repair inactive, DT40 TDP1 no CPT inactive, HT1080 IDH1KD tx inactive, DT40 TDP1 CPT inactive and IL1B secr inh inactive.
For COc1ncc2nc(-c3cn(C)c4ccccc34)c(=O)n(C[C@H]3CCCO3)c2n1 the results were DT40 TDP1 no CPT inactive and DT40 TDP1 CPT inactive.
For CC1CCN(C(=O)c2ccc3c(Cl)c4c(nc3c2)CCCC4)CC1 the results were HT1080-NT tox inactive, ELG1 DNA repair inactive, DT40 TDP1 no CPT inconclusive, HT1080 IDH1KD tx inactive, DT40 TDP1 CPT inactive and IL1B secr inh inactive.
Screening O=C(O)c1cccc(Br)c1 returned HT1080-NT tox inactive, DT40 TDP1 no CPT inactive, HT1080 IDH1KD tx inactive, DT40 TDP1 CPT inactive and IL1B secr inh inactive.
Screening COc1ccccc1N1CCN(C(=O)c2nc(SC)ncc2Cl)CC1 returned DT40 TDP1 no CPT 1µM and DT40 TDP1 CPT 1µM.
`CCOC(=O)c1c(C)[nH]c(C(=O)NNC(=O)c2ccccc2)c1C` gave HT1080-NT tox inactive, ELG1 DNA repair inconclusive, DT40 TDP1 no CPT inactive, HT1080 IDH1KD tx inactive, DT40 TDP1 CPT inactive and IL1B secr inh inactive.
CC(C)c1ccc(C2=NC(c3ccncc3)=Nc3ccc(F)cc3N2)cc1 was read as DT40 TDP1 no CPT inconclusive and DT40 TDP1 CPT 23µM.
CCc1ccc(NC(=O)c2ccc(CNS(=O)(=O)c3ccc4c(c3)C(C)(C)C(=O)N4C)cc2)cc1 was read as DT40 TDP1 no CPT 4.1µM and DT40 TDP1 CPT inconclusive.
`CC(C)C(=O)c1cn(CC(=O)NCc2ccc3c(c2)OCO3)c2ccccc12` gave HT1080-NT tox inactive, ELG1 DNA repair inactive, DT40 TDP1 no CPT inconclusive, HT1080 IDH1KD tx inactive, DT40 TDP1 CPT inactive and IL1B secr inh inactive.
Screening COc1cccc(C2C(C(=O)Nc3ccc(Cl)cc3)=C(C)Nc3nc4ccccc4n32)c1OC (stereo unspecified) returned DT40 TDP1 no CPT inconclusive and DT40 TDP1 CPT 20.6µM.
`CC(C)c1cc(=O)[nH]c(N2CCN(Cc3ccc4c(c3)OCO4)CC2)n1` gave HT1080-NT tox inactive, ELG1 DNA repair inactive, DT40 TDP1 no CPT inconclusive, HT1080 IDH1KD tx inactive, DT40 TDP1 CPT inactive and IL1B secr inh inactive.
`C#CCN1[C@@H]2CCN(C2)c2cc(Br)ccc2S1(=O)=O` gave HT1080-NT tox inactive, DT40 TDP1 no CPT inconclusive, HT1080 IDH1KD tx inactive, DT40 TDP1 CPT inactive and IL1B secr inh inactive.
Screening CC(=O)Oc1ccc(C(=O)N2c3ccccc3NC(=O)C2C)cc1 (stereo unspecified) returned HT1080-NT tox inactive, ELG1 DNA repair inactive, DT40 TDP1 no CPT inactive, HT1080 IDH1KD tx inactive, DT40 TDP1 CPT inactive and IL1B secr inh inactive.
COc1ccc(OCCNC(=O)c2ccccc2OCC(=O)Nc2ccc(NC(C)=O)cc2)cc1 was read as HT1080-NT tox inactive, ELG1 DNA repair 16µM, DT40 TDP1 no CPT 15µM, HT1080 IDH1KD tx inactive, DT40 TDP1 CPT 18µM and IL1B secr inh inactive.
CCS(=O)(=O)c1c([N+](=O)[O-])ncn1C was read as HT1080-NT tox inconclusive, ELG1 DNA repair inactive, DT40 TDP1 no CPT 7.3µM, HT1080 IDH1KD tx inconclusive, DT40 TDP1 CPT 5.2µM and IL1B secr inh inactive.
CCC(C)[C@H]1COCCS(=O)(=O)N1Cc1ccc(Br)cc1 (stereo partly specified) was read as HT1080-NT tox inactive, ELG1 DNA repair inactive, DT40 TDP1 no CPT 16.4µM, HT1080 IDH1KD tx inactive, DT40 TDP1 CPT 17.8µM and IL1B secr inh inactive.
`Cc1cccc(C)c1NC(=O)CN(C)CC(=O)Nc1ccccc1Oc1ccccc1` gave HT1080-NT tox inactive, ELG1 DNA repair 12µM, DT40 TDP1 no CPT inconclusive, HT1080 IDH1KD tx inactive, DT40 TDP1 CPT inactive and IL1B secr inh inactive.
For COc1ccccc1-c1cn[nH]c1-c1ccc(OCc2ccccc2)cc1O the results were HT1080-NT tox inactive, ELG1 DNA repair inconclusive, DT40 TDP1 no CPT inconclusive, HT1080 IDH1KD tx inconclusive, DT40 TDP1 CPT inactive and IL1B secr inh -99.
Cc1ccccc1-c1nc(CN2CCCC(C(=O)NCc3ccc(Cl)cc3)C2)c(C)o1 (stereo unspecified) was read as DT40 TDP1 no CPT inconclusive and DT40 TDP1 CPT inactive.
For CCc1n[nH]c(=S)n1/N=C/c1cc(Br)c(OC)cc1OC the results were HT1080-NT tox inactive, ELG1 DNA repair inactive, DT40 TDP1 no CPT inactive, HT1080 IDH1KD tx inactive, DT40 TDP1 CPT inactive and IL1B secr inh inactive.
For CC[n+]1ccccc1/C=C/c1ccc(N(C)C)cc1 the results were HT1080-NT tox inconclusive, ELG1 DNA repair inconclusive, DT40 TDP1 no CPT 0.46µM, HT1080 IDH1KD tx 18µM, DT40 TDP1 CPT 1µM and IL1B secr inh -57.
For Cc1ccc(-c2ccc(CN3C(C(C)C)C(=O)N(Cc4cn(Cc5ccco5)nn4)CCS3(=O)=O)cc2)cc1 (stereo unspecified) the results were HT1080-NT tox inconclusive, DT40 TDP1 no CPT 18µM, HT1080 IDH1KD tx inconclusive, DT40 TDP1 CPT 18µM and IL1B secr inh inactive.
COc1ccc(-c2noc(C3CCCN(C(=O)CCc4ccccc4)C3)n2)cc1 (stereo unspecified) was read as HT1080-NT tox inactive, ELG1 DNA repair inconclusive, DT40 TDP1 no CPT inconclusive, HT1080 IDH1KD tx inactive, DT40 TDP1 CPT 17.8µM and IL1B secr inh inactive.
Screening Cc1cc(OCC(=O)Nc2ccncc2)ccc1Br returned HT1080-NT tox inactive, ELG1 DNA repair inconclusive, DT40 TDP1 no CPT 23µM, HT1080 IDH1KD tx inactive, DT40 TDP1 CPT inconclusive and IL1B secr inh inactive.
For Cc1cc(Cl)ccc1OCCCC(=O)Nc1cc(S(=O)(=O)N2CCOCC2)ccc1N1CCOCC1 the results were HT1080-NT tox inactive, DT40 TDP1 no CPT 16µM, HT1080 IDH1KD tx inactive, DT40 TDP1 CPT inconclusive and IL1B secr inh inactive.
